Each structure is given as a SMILES string. Hit rate of the full screen: of about 260,000 compounds, about 1,500 (0.58%) were called active. Another 5% or so got no clear call; they are omitted.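 How the source made its calls: active means inhibition above a set limit at one or more doses, reproduced on every date tested; inconclusive means results disagree between test dates, or hit never tested in dose response; inactive means the rest.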 These entries were drawn from the full list. Entries with a potency or affinity are not part of this list.

This test concerns the target Virion infectivity factor (Human immunodeficiency virus type 1 group M subtype B (isolate BH10)) + Virion infectivity factor (Human immunodeficiency virus type 1 group M subtype B (isolate BRU/LAI)) + Virion infectivity factor (Human immunodeficiency virus type 1 group M subtype B (isolate PCV12)) + Virion infectivity factor (Human immunodeficiency virus type 1 group M subtype B (isolate HXB2)) + DNA dC->dU-editing enzyme APOBEC-3G (Homo sapiens) (UniProt P69720+P69721+P69722+P69723+Q9HC16). Nature of the test: HIV-1 Vif–A3G interaction blockers – biochemical, TR-FRET, GST-Vif 1-94, biotin-A3G peptide, dose response retest, primary screen (AID 1117319).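 Further: Vif residues 1-94 fused to GST binding biotinylated APOBEC3G peptide 110-148; 0% = full assay without inhibitor and 100% = GST in place of GST-Vif.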 Conditions: TR-FRET GST-Vif / biotin-A3G peptide binding; active compounds read high. Background: TR-FRET usually uses a lanthanide donor and a delayed reading to cut background.
One may read the inhibition as the relative decrease from the control value, in per cent. Consider `COC(=O)c1ccc(NC(=S)N2CCN(Cc3ccccc3)CC2)cc1`, for which the inhibition was 10.9% (inactive).
Regarding `O=C(c1ccc(COc2ccc3ccccc3c2)o1)N1N=C(C(F)F)CC1(O)C(F)F` (configuration not stated), the inhibition is -0.12% (inactive).
For `COc1cc2[nH]c(=S)nc(NCc3ccc(C)cc3)c2cc1OC` the value was -6.65% (inactive); for `O=C1C(O)=CC(=C(c2ccccc2)c2ccccc2)c2ccccc21`, 15.1% (inactive).
For `Cc1ccc2c(CC(=O)OCc3csc(C)n3)coc2c1` the value was 11.1% (inactive).
The figure for `COc1cccc(OC)c1C(=O)OCC(=O)NCC(C)C` is 14.3% (inactive); for `CCC1(C)N([O-])C(C)=C(c2ccccc2)[N+]1=O` (configuration not stated) it is 4.55% (inactive); for `CC1(C)N([O-])C2=C(CCCC2)[N+]1=O` it is 4.01% (inactive).
`CCc1ccc(N(C(=O)c2csnn2)C(C(=O)NC(C)(C)C)c2ccccn2)cc1` (configuration not stated): the inhibition was 0.91% (inactive).
Regarding `O=C(c1n[nH]c(=O)c2ccccc12)N1CCN(Cc2ccc3c(c2)OCO3)CC1`, the inhibition was 4.07% (inactive).
The figure for `CCN(CC(=O)Nc1c(F)cccc1F)C(=O)c1ccc(N2CCCC2=O)cc1` is -13.8% (inactive).
For `CCOC(=O)c1csc(NC(=O)c2cc3ccccc3o2)n1` the value was 0.78% (inactive).
For the molecule `Cc1csc(NC(=O)c2cc3ccccc3o2)n1`, the inhibition was 0.57% (inactive).
For `Cc1ccc(OCC(=O)NCc2ccc3c(c2)OCO3)c([N+](=O)[O-])n1` the value was 8.23% (inactive); for `CC(C)C(=O)Nc1nnc(Cc2ccccc2)s1`, -2.22% (inactive).
The figure for `CCN1CCC(=NNC(=O)c2ccco2)CC1` is 5.57% (inactive); for `CNC(=O)CC12CC3CC(CC(C3)C1)C2` it is 6.4% (inactive).
As for `CCOP(=O)(OCC)c1nc(-c2cccc([N+](=O)[O-])c2)oc1N1CCCCC1`, the inhibition was 5.71% (inactive).
The figure for `COc1ccc(CCn2c(C)cc(C(=O)CSc3nnnn3C)c2C)cc1` is 26.9% (inactive).
For `Cc1cc(C(=O)CSc2nnnn2C)c(C)n1CCc1ccc(F)cc1` the value was 15.4% (inactive); for `CNC(=O)c1sccc1SCc1c(Cl)cccc1Cl`, -1.14% (inactive).
`CC1=C(C(=O)OCC(Cl)(Cl)Cl)N2C(=O)C(NC(=O)Cc3ccccc3)C2SC1` (configuration not stated): the inhibition is 67.2% (inactive).
For `Cc1nnc(SCC2=C(C(=O)O)N3C(=O)C(NC(=O)Cc4ccccc4)C3SC2)s1` (configuration not stated) the value was 7.27% (inactive).
`COc1ccccc1N1CC(C(=O)OCc2nc(N)nc(Nc3ccccc3)n2)CC1=O` (configuration not stated): the inhibition is 15.4% (inactive).
The figure for `CC1(C(=O)N2CCOCC2)CCCCC1` is -0.21% (inactive); for `Cc1cc(C)cc(OCC(=O)Nc2cc(C)on2)c1` it is 0.63% (inactive).
`CCn1c(CNC(=O)c2cccc(C)c2)nnc1SCC(=O)NC1=NCCS1`: the inhibition is -12% (inactive).

The values above are taken from PubChem BioAssay AID1117319 (Southern Research Institute, 2015).
